Consider 14 sequences from the supplement of paper PMC6555819.

Assay in all cases: PBM binding z-score (relative to random genomic background probes); higher = stronger binding; sequences stand for … in GC…GCGATTGACAGCGTAGAATGAAGG
In experiment [1] the test system is RARb homodimer (NR concentration 270 nM). In short, it runs like this:
(§1)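 Binding z-scores take random background probes as their reference. They come from custom Agilent 4×180K protein-binding microarrays incubated 1 h with ligand-free nuclear receptor dimers, with antibodies against each partner (one per run) detecting binding. Scanned fluorescence was regression-normalized.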

For experiment [2], the system named is RARg:RXRa (NR concentration 270 nM, RXRa partner concentration 90 nM). The procedure, abridged: as §1
Experiment [3] relates to RARg homodimer (NR concentration 270 nM). In short, it runs like this:
as §1

Experiment [4] has as its system RXRa DBDmut IVT, anti-RXR (DBD mutation: RXRa K156A/R161A, NR concentration 90 nM). In short, it runs like this:
as §1

Experiment [5] relates to RXRa homodimer (NR concentration 180 nM). In short, it runs like this: as §1
For experiment [6], the system named is THRa:RXRa (NR concentration 90 nM, RXRa partner concentration 90 nM). In short, it runs like this:
as §1

The test system of experiment [7] is THRa homodimer (NR concentration 90 nM). The procedure, abridged:
as §1

For experiment [8], the system named is VDR homodimer (NR concentration 270 nM). In short, it runs like this: as §1

Regarding AGTCCAAGTTCATCTAGGTAACGTAAGATATGCT, the PBM binding z-score turned out to be 2.25 in experiment [1]; 2.91 in experiment [2]; 3.37 in experiment [3]; 4.78 in experiment [4]; 2.26 in experiment [5]; 2.76 in experiment [6]. The PBM binding z-score in experiment [7] was determined as 0.459; in experiment [8] it was 5.97.

For the sequence ATCTCTAGGTAAAGTTAAGTGAAAGATCGATAGA, the PBM binding z-score is -0.142 in experiment [1]; 0.48 in experiment [2]; 0.546 in experiment [3]; 0.204 in experiment [4]; 0.171 in experiment [5]; 0.478 in experiment [6]. Further, the PBM binding z-score in experiment [7] was -0.14; in experiment [8] it was 0.368.

For the sequence CCTAGTTGGTCAAGGGCACACACGCTATAGGTAC, the PBM binding z-score in experiment [1] is 1.78; in experiment [2], 1.41; in experiment [3] it was 1.99; in experiment [4] it was 0.232; in experiment [5], 0.726; in experiment [6], 1.09. For the same sequence, the PBM binding z-score amounted to 0.605 in experiment [7] and 1.09 in experiment [8].

Turning to TCTCGGAGGACACGAAAGGTCAGACCTCGACATC, the PBM binding z-score in experiment [1] worked out at 4.65; in experiment [2], 4.84; in experiment [3], 5.27; in experiment [4], 1.39; in experiment [5] it was 4.1; in experiment [6], 3.73. In addition, the PBM binding z-score in experiment [7] is 1.55; in experiment [8], 1.14.

Consider ACTAGCAGGCCAAGTTTTGGTCACTCAAACAAAG, for which the PBM binding z-score in experiment [1] is 0.74; in experiment [2], 0.448; in experiment [3], 0.546; in experiment [4], -0.286; in experiment [5], -0.0235; in experiment [6], 0.0291. The PBM binding z-score in experiment [7] is -0.326; in experiment [8], -0.447.

Take CCCAGTAGGTTATGGGGCATTCAGGCAACGGTGA: the PBM binding z-score in experiment [1] is 0.987; in experiment [2], 0.653; in experiment [3] it was 0.48; in experiment [4], -1.2; in experiment [5], 0.869; in experiment [6], 0.512. Besides, the PBM binding z-score was -0.000965 in experiment [7] and 0.0729 in experiment [8].

Turning to CCTACTAGGCCAAAAAGGTCATTGATGCCGATAA, the PBM binding z-score in experiment [1] was determined as 4.74; in experiment [2], 4.81; in experiment [3] it was 4.61; in experiment [4], 1.38; in experiment [5], 4.95; in experiment [6] it was 3.35. Further, the PBM binding z-score stood at 0.809 in experiment [7] and 2.99 in experiment [8].

Turning to TTACCAAGGAGAAGGTCGTTGATCCCTCTGTAGA, the PBM binding z-score in experiment [1] is 0.592; in experiment [2] it was 0.225; in experiment [3], 0.0485; in experiment [4], -0.392; in experiment [5], 1.27; in experiment [6] it was 0.759. In addition, the PBM binding z-score in experiment [7] is -0.096; in experiment [8], 0.372.

In the case of TCGAGTAGGTTAGTCGGGACATTCAGCCAACATA, the PBM binding z-score was 0.0324 in experiment [1]; -0.106 in experiment [2]; 0.0152 in experiment [3]; 0.327 in experiment [4]; 0.107 in experiment [5]; 1.39 in experiment [6]. The results for the PBM binding z-score in experiment [7] and in experiment [8] were 0.328 and 0.0666, respectively.

AATACAGTGTCACTAGGCCAGAGTAGGTACGAAT: the PBM binding z-score stood at 0.565 in experiment [1]; 0.553 in experiment [2]; 0.864 in experiment [3]; 0.0246 in experiment [4]; 0.185 in experiment [5]; 0.145 in experiment [6]. Also, the PBM binding z-score is -0.314 in experiment [7] and 0.0225 in experiment [8].

Take ACTATTAGATGACTTAGGGCAACCGATACGACGC: the PBM binding z-score came out at 1 in experiment [1]; 0.918 in experiment [2]; 1.25 in experiment [3]; 0.754 in experiment [4]; 0.767 in experiment [5]; 1.04 in experiment [6]. The PBM binding z-score in experiment [7] was found to be 0.469; in experiment [8] it was 0.377.

With CGTCCAAGGTCAGCAGGTCAGTGAAAGCGACGTG, the PBM binding z-score in experiment [1] is 5.12; in experiment [2] it was 6.35; in experiment [3], 6.64; in experiment [4] it was 2.54; in experiment [5] it was 4.82; in experiment [6] it was 4. Moreover, the PBM binding z-score in experiment [7] is 2.28; in experiment [8], 1.77.

On to GCGACTGGGGCATGAGCAGGTTACCATAACTTAA, for which the PBM binding z-score in experiment [1] was 0.894; in experiment [2], 0.84; in experiment [3], 0.396; in experiment [4], -0.489; in experiment [5], 0.385; in experiment [6] it was 0.664. In addition, the PBM binding z-score is -0.144 in experiment [7] and -0.116 in experiment [8].

On to ATCTCTAGGTAAAGATAATTCAGTGAATGCAAAT, for which the PBM binding z-score is -0.268 in experiment [1]; 0.658 in experiment [2]; 0.648 in experiment [3]; 0.0492 in experiment [4]; 0.365 in experiment [5]; 0.654 in experiment [6]. Further, the values for the PBM binding z-score in experiment [7] and in experiment [8] were 0.0536 and -0.00622, respectively.
